# Reference: PubChem BioAssay (EPA / NIEHS)
# Active and inactive are the calls of the source. How the source made its calls: active means hit-call score of the fitted dose curve at least 0.9, where 1 is the maximum; inactive means score below 0.9.
# Key:
# [1] = Tanguay_ZF_120hpf_MORT: Oregon State University Tanguay Lab 120 Hour Post-fertilization zebrafish Assay for Mortality (AID 2284399)
# Outline: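 Mortality, recorded present/absent via brightfield imaging at 24 and 120 hpf, in 5D zebrafish embryos exposed statically from 6 hpf after pronase chorion removal. Exposure at 28C, 0.64% DMSO vehicle, DMSO baseline.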
# [2] = Tanguay_ZF_120hpf_EDEM: Oregon State University Tanguay Lab 120 Hour Post-fertilization zebrafish Assay for Edema Malformation (AID 2284400)
# Outline: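 Edema recorded as a binary endpoint under brightfield at 120 hpf, excluding embryos that died. Exposure was static, sealed, 28C, from 6 hpf in dechorionated wild-type larvae, final DMSO 0.64%, DMSO as baseline.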
# [3] = Tanguay_ZF_120hpf_BRN: Oregon State University Tanguay Lab 120 Hour Post-fertilization zebrafish Assay for Brain Region Malformation (AID 2284402)
# Outline: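 Binary brightfield scoring of brain malformation at 120 hpf in 5D wild-type larvae, chorion removed with pronase at 4 hpf. Static exposure began at 6 hpf, 28C, sealed plates, DMSO 0.64% (vol/vol) as vehicle baseline.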
# [4] = Tanguay_ZF_120hpf_ANY: Oregon State University Tanguay Lab 120 Hour Post-fertilization zebrafish Assay for Any Mortality and Malformation (AID 2284404)
# Outline: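 Dechorionated Tropical 5D wild-type embryos, one per well from 6 hpf, static exposure in sealed, dark plates at 28C until 120 hpf, 0.64% DMSO final. Brightfield scoring of mortality and malformations as binary presence/absence, pooling 13 morphology endpoints.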
# [5] = CCTE_Padilla_ZF_Score.Edema: CCTE's 144 Hour Post-fertilization zebrafish Assay Score for Edema Malformation, Padilla Lab (AID 2284406)
# Outline: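 Edema scored at 6 dpf by two blinded observers under a stereo microscope, in single outbred wild-type larvae exposed from 6-8 hpf in sealed wells (Hanks', 26C, 14:10 h light) and chemical-free after a 5 dpf rinse.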
# [6] = CCTE_Padilla_ZF_Score.Spine: CCTE's 144 Hour Post-fertilization zebrafish Assay Score for Spine Malformation, Padilla Lab (AID 2284407)
# Outline: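 Spine malformation scored at 6 dpf by two independent blinded observers under stereomicroscope, after static sealed exposure from 6–8 hpf at 26C in Hanks' solution with rinse on 5 dpf. Positive-direction fit against DMSO control.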
# [7] = CCTE_Padilla_ZF_Score.Swim_bladder: CCTE's 144 Hour Post-fertilization zebrafish Assay Score for Swim Bladder Malformation, Padilla Lab (AID 2284408)
# Outline: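 Swim bladder inflation scored at 6 dpf by two blinded observers under a stereo microscope. Exposure ran from 6–8 hpf in sealed wells of 10% Hanks' at 26C, with rinsing at 5 dpf; DMSO served as baseline.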
# [8] = CCTE_Padilla_ZF_Score.Position: CCTE's 144 Hour Post-fertilization zebrafish Assay Score for Position, Padilla Lab (AID 2284409)
# Outline: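 Wild-type zebrafish embryos (with chorions) exposed singly from 6–8 hpf in sealed wells of Hanks' solution at 26C, rinsed at 5 dpf. At 6 dpf, blinded assessors scored abnormal water-column position by brightfield stereomicroscopy, relative to DMSO.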
# [9] = CCTE_Padilla_ZF_Score.Tail: CCTE's 144 Hour Post-fertilization zebrafish Assay Score for Tail Malformation, Padilla Lab (AID 2284414)
# Outline: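 Tail malformations were scored at 6 dpf by two blinded assessors under a stereo microscope. Chorionated embryos had been exposed from 6-8 hpf in sealed wells of 10% Hanks' at 26 C, then rinsed free of chemical at 5 dpf.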
# [10] = CCTE_Padilla_ZF_Score.Blood_pooling: CCTE's 144 Hour Post-fertilization zebrafish Assay Score for Blood Pooling, Padilla Lab (AID 2284415)
# Outline: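 Blood pooling was scored at 6 dpf under a stereo microscope by two blinded assessors, fitted upward against DMSO. Single embryos were dosed at 6–8 hpf in 10% Hanks', kept sealed at 26C (14:10 h cycle) and rinsed at 5 dpf.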
# [11] = CCTE_Padilla_ZF_Score.Any: CCTE's 144 Hour Post-fertilization zebrafish Assay Score for Any Mortality or Malformation, Padilla Lab (AID 2284416)
# Outline: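 Wild-type zebrafish embryos with chorions, one per well in 10% Hanks' from 6–8 hpf, dosed in sealed plates at 26 C, 14:10 h light:dark; rinsed at 5 dpf; blinded scoring at 6 dpf for death or malformation, versus DMSO.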
# TTR (gene 7276) = assay: CCTE_GLTED_hTTR_0.125uM: CCTE's human Transthyretin (hTTR) Inhibition Assay, with 0.125uM TTR, Great Lakes Toxicology and Ecology Division (GLTED) Lab (AID 2284431);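 further: hits lower the fluorescence signal relative to DMSO baseline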
# Outline: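 Probe-displacement format: chemicals competing for the T4 site release ANSA from 0.125uM TTR during a 2 h incubation, measured by fluorescence at 380 excitation and 475 emission.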
# [12] = CCTE_Padilla_ZF_Score.Craniofacial: CCTE's 144 Hour Post-fertilization zebrafish Assay Score for Craniofacial Malformation, Padilla Lab (AID 2284405)
# Outline: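 Craniofacial defects were scored at 6 dpf by two blinded observers using stereomicroscopy. Exposure of wild-type embryos began at 6–8 hpf in sealed wells of 10% Hanks' solution at 26C, with chemical removed by rinsing at 5 dpf.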
# [13] = CCTE_Padilla_ZF_Score.General: CCTE's 144 Hour Post-fertilization zebrafish Assay Score for General Malformation, Padilla Lab (AID 2284411)
# Outline: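 Malformation, death and hatching were scored at 6 dpf by two blinded observers under a stereo microscope. Embryos were dosed singly from 6-8 hpf in sealed plates of 10% Hanks' at 26C and rinsed on 5 dpf; DMSO baseline.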
smiles,measurement,setting,value
FC(F)(F)C(F)(F)C(F)(F)N(C(F)(F)C(F)(F)C(F)(F)F)C(F)(F)C(F)(F)C(F)(F)F,outcome,[1],inactive
same,outcome,[2],inactive
same,outcome,[3],inactive
same,outcome,[4],inactive
same,outcome,[5],inactive
same,outcome,[6],inactive
same,outcome,[7],inactive
same,outcome,[8],inactive
same,outcome,[9],inactive
same,outcome,[10],inactive
same,outcome,[11],inactive
FC(F)(F)C(F)(F)C(F)(F)C(F)(F)C(F)(F)CCI,outcome,[1],inactive
same,outcome,[2],inactive
same,outcome,[3],inactive
same,outcome,[4],inactive
same,AC50,[5],30.4 µM (active)
same,outcome,[6],inactive
same,AC50,[7],30.4 µM (active)
same,outcome,[8],inactive
same,outcome,[9],inactive
same,outcome,[10],inactive
same,AC50,[11],31.9 µM (active)
CCO[Si](CCC(F)(F)C(F)(F)C(F)(F)C(F)(F)C(F)(F)C(F)(F)F)(OCC)OCC,outcome,[1],inactive
same,outcome,[2],inactive
same,outcome,[3],inactive
same,outcome,[4],inactive
same,outcome,[5],inactive
same,outcome,[6],inactive
same,outcome,[7],inactive
same,outcome,[8],inactive
same,outcome,[9],inactive
same,outcome,[10],inactive
same,outcome,[11],inactive
CCCCC(CC)COP(=O)(O)OCC(CC)CCCC (configuration not stated),AC50,TTR (gene 7276),5.44 µM (active)
FC(F)(I)C(F)(F)C(F)(F)C(F)(F)I,AC50,[12],76.2 µM (active)
same,AC50,[5],24.3 µM (active)
same,outcome,[6],inactive
same,AC50,[7],27.5 µM (active)
same,outcome,[8],inactive
same,AC50,[9],80.4 µM (active)
same,outcome,[10],inactive
same,AC50,[11],16.9 µM (active)
Cc1ccc(S(=O)(=O)NCl)cc1,AC50,TTR (gene 7276),44.5 µM (active)
FC(F)(F)C(F)(F)C(F)(F)C(F)(F)C(F)(F)C(F)(F)CCS,outcome,[5],inactive
same,outcome,[6],inactive
same,outcome,[7],inactive
same,outcome,[8],inactive
same,outcome,[13],inactive
same,outcome,[9],inactive
same,outcome,[10],inactive
same,outcome,[11],inactive
O=C(O)C(F)(OC(F)(F)C(F)(OC(F)(F)C(F)(F)C(F)(F)F)C(F)(F)F)C(F)(F)F (configuration not stated),outcome,[1],inactive
same,outcome,[2],inactive
same,outcome,[3],inactive
same,outcome,[4],inactive
same,outcome,[5],inactive
same,outcome,[6],inactive
same,outcome,[7],inactive
same,outcome,[8],inactive
same,outcome,[9],inactive
same,outcome,[10],inactive
same,outcome,[11],inactive
C=C(C)C(=O)OCCC(F)(F)C(F)(F)C(F)(F)C(F)(F)C(F)(C(F)(F)F)C(F)(F)F,outcome,[1],inactive
same,outcome,[2],inactive
same,outcome,[3],inactive
same,outcome,[4],inactive
same,outcome,[5],inactive
same,outcome,[6],inactive
same,outcome,[7],inactive
same,outcome,[8],inactive
same,outcome,[13],inactive
same,outcome,[9],inactive
same,outcome,[10],inactive
same,outcome,[11],inactive
O=C(O)C(F)(F)C(F)(F)C(F)(F)F,outcome,[1],inactive
same,outcome,[2],inactive
same,outcome,[3],inactive
same,outcome,[4],inactive
same,outcome,[5],inactive
same,outcome,[6],inactive
same,outcome,[7],inactive
same,outcome,[8],inactive
same,outcome,[9],inactive
same,outcome,[10],inactive
same,outcome,[11],inactive
c1ccc(B(c2ccccc2)c2ccccc2)cc1,AC50,TTR (gene 7276),1.6 µM (active)
FC(F)(F)C(F)(F)C(F)(F)C(F)(F)C(F)(F)C(F)(F)C(F)(F)Br,outcome,[1],inactive
same,outcome,[2],inactive
same,outcome,[3],inactive
same,outcome,[4],inactive
same,outcome,[5],inactive
same,outcome,[6],inactive
same,outcome,[7],inactive
same,outcome,[8],inactive
same,outcome,[9],inactive
same,outcome,[10],inactive
same,outcome,[11],inactive
O=C(O)C(F)(F)C(F)(F)C(F)(F)C(F)(F)C(F)(F)C(F)(F)C(F)(F)C(F)(F)C(F)(F)C(F)F,AC50,[1],37 µM (active)
same,outcome,[2],inactive
same,outcome,[3],inactive
same,AC50,[4],28.8 µM (active)
same,AC50,[5],14.9 µM (active)
same,outcome,[6],inactive
same,outcome,[7],inactive
same,outcome,[8],inactive
same,outcome,[9],inactive
same,outcome,[10],inactive
same,AC50,[11],15 µM (active)
O=C(O)C=C(C(F)(F)F)C(F)(F)F,outcome,[1],inactive
same,outcome,[2],inactive
same,outcome,[3],inactive
same,outcome,[4],inactive
same,outcome,[5],inactive
same,outcome,[6],inactive
same,outcome,[7],inactive
same,outcome,[8],inactive
same,outcome,[9],inactive
same,outcome,[10],inactive
same,outcome,[11],inactive
CC(Cc1ccc(O)c(O)c1)C(C)Cc1ccc(O)c(O)c1 (configuration not stated),AC50,TTR (gene 7276),0.0909 µM (active)
FC(F)(F)C(F)(F)CNCC(F)(F)C(F)(F)F,outcome,[1],inactive
same,outcome,[2],inactive
same,outcome,[3],inactive
same,outcome,[4],inactive
same,outcome,[5],inactive
same,outcome,[6],inactive
same,AC50,[7],0.00275 µM (active)
same,outcome,[8],inactive
same,outcome,[9],inactive
same,outcome,[10],inactive
same,AC50,[11],0.00326 µM (active)
O=S(=O)(OCC(F)F)C(F)(F)F,outcome,[1],inactive
same,outcome,[2],inactive
same,outcome,[3],inactive
same,outcome,[4],inactive
same,outcome,[5],inactive
same,outcome,[6],inactive
same,outcome,[7],inactive
same,outcome,[8],inactive
same,outcome,[9],inactive
same,outcome,[10],inactive
same,outcome,[11],inactive
OCC(F)(F)C(F)(F)C(F)(F)C(F)(F)C(F)(F)C(F)(F)F,outcome,[1],inactive
same,outcome,[2],inactive
same,outcome,[3],inactive
same,AC50,[4],112 µM (active)
same,AC50,[5],84.7 µM (active)
same,outcome,[6],inactive
same,outcome,[7],inactive
same,outcome,[8],inactive
same,outcome,[9],inactive
same,AC50,[10],93.7 µM (active)
same,AC50,[11],80.5 µM (active)
O=C(CC(=O)C(F)(F)C(F)(F)F)C(F)(F)F,outcome,[1],inactive
same,outcome,[2],inactive
same,outcome,[3],inactive
same,AC50,[4],0.0499 µM (active)
same,outcome,[5],inactive
same,outcome,[6],inactive
same,outcome,[7],inactive
same,outcome,[8],inactive
same,outcome,[9],inactive
same,outcome,[10],inactive
same,outcome,[11],inactive
O=C(O)C(F)(F)C(F)(F)C(F)(F)C(F)(F)C(F)(F)C(F)(F)C(F)(F)C(F)(F)C(F)(F)C(F)(F)C(F)(F)C(F)(F)C(F)(F)F,outcome,[1],inactive
same,outcome,[2],inactive
same,outcome,[3],inactive
same,outcome,[4],inactive
same,outcome,[5],inactive
same,outcome,[6],inactive
same,outcome,[7],inactive
same,outcome,[8],inactive
same,outcome,[9],inactive
same,outcome,[10],inactive
same,outcome,[11],inactive
C=C(C)C(=O)OCC(F)(F)C(F)(F)C(F)(F)F,outcome,[1],inactive
same,outcome,[2],inactive
same,outcome,[3],inactive
same,outcome,[4],inactive
same,outcome,[5],inactive
same,outcome,[6],inactive
same,outcome,[7],inactive
same,outcome,[8],inactive
same,outcome,[9],inactive
same,outcome,[10],inactive
same,outcome,[11],inactive
FC(F)(F)C(F)(F)C(F)(F)C(F)(F)C(F)(F)C(F)(F)C(F)(F)C(F)(F)F,outcome,[1],inactive
same,outcome,[2],inactive
same,outcome,[3],inactive
same,outcome,[4],inactive
same,outcome,[5],inactive
same,outcome,[6],inactive
same,outcome,[7],inactive
same,outcome,[8],inactive
same,outcome,[9],inactive
same,outcome,[10],inactive
same,outcome,[11],inactive
